Measurements: the supplement of paper PMC7411054

Legend:
Details in all cases: treatment time: 24 h
A549-ACTB-RAB5A [1] = assay: lowest phenotypically active concentration; higher = less potent
Summary of the method: (§1)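 Fifteen gene-edited A549, HepG2 and WPMY1 reporter lines (BFP segmentation plus GFP and RFP/FusionRed markers) were treated at 0.3, 1, 3 or 9 µM for 24 h, four wells each, then imaged live. Live-cell features per well were normalised to DMSO control wells. Deviation required ≥3 of 4 wells beyond the 95th percentile of DMSO Euclidean distances, and reproducibility required median replicate Pearson correlation above the 95th percentile of non-replicates. Phenotypic activity needed both criteria.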

A549-CANX-COX4 [2] = assay: as above
Summary of the method: as §1

A549-GM130-SQSTM1 [3] = assay: as above
Summary of the method: as §1

A549-TP53BP1-CLTA [4] = assay: as above
Summary of the method: as §1

A549-TUBA1B-RELA [5] = assay: as above
Summary of the method: as §1

A549-ACTB-RAB5A [6] = assay: phenotypically active (imaging signature differs from DMSO and reproducible) at any of 0.3-9 uM (binary (1 = active, 0 = inactive)); higher = active
Summary of the method: as §1

A549-CANX-COX4 [7] = assay: as above
Summary of the method: as §1

A549-GM130-SQSTM1 [8] = assay: as above
Summary of the method: as §1

A549-TP53BP1-CLTA [9] = assay: as above
Summary of the method: as §1

A549-TUBA1B-RELA [10] = assay: as above
Summary of the method: as §1

HepG2-ACTB-RAB5A = assay: as above
Summary of the method: as §1

HepG2-CANX-COX4 = assay: as above
Summary of the method: as §1

HepG2-GM130-SQSTM1 = assay: as above
Summary of the method: as §1

HepG2-TP53BP1-CLTA = assay: as above
Summary of the method: as §1

HepG2-TUBA1B-RELA = assay: as above
Summary of the method: as §1

WPMY1-ACTB-RAB5A = assay: as above
Summary of the method: as §1

WPMY1-CANX-COX4 = assay: as above
Summary of the method: as §1

WPMY1-GM130-SQSTM1 = assay: as above
Summary of the method: as §1

WPMY1-TP53BP1-CLTA = assay: as above
Summary of the method: as §1

WPMY1-TUBA1B-RELA = assay: as above
Summary of the method: as §1

Cc1noc(C)c1-c1cc(O)cc(C(O)c2ccccc2)c1 (stereo not given)
9 µM: lowest phenotypically active concentration (A549-CANX-COX4 [2])
active: phenotypically active (A549-ACTB-RAB5A [6]) 1 | phenotypically active (A549-CANX-COX4 [7]) 1 | phenotypically active (A549-GM130-SQSTM1 [8]) 1 | phenotypically active (A549-TP53BP1-CLTA [9]) 1 | phenotypically active (A549-TUBA1B-RELA [10]) 1 | phenotypically active (HepG2-ACTB-RAB5A) 1 | phenotypically active (HepG2-CANX-COX4) 1 | phenotypically active (HepG2-GM130-SQSTM1) 1 | phenotypically active (HepG2-TP53BP1-CLTA) 1 | phenotypically active (HepG2-TUBA1B-RELA) 1 | phenotypically active (WPMY1-ACTB-RAB5A) 1 | phenotypically active (WPMY1-CANX-COX4) 1 | phenotypically active (WPMY1-GM130-SQSTM1) 1 | phenotypically active (WPMY1-TP53BP1-CLTA) 1 | phenotypically active (WPMY1-TUBA1B-RELA) 1
3 µM: lowest phenotypically active concentration (A549-GM130-SQSTM1 [3]) | lowest phenotypically active concentration (A549-TP53BP1-CLTA [4]) | lowest phenotypically active concentration (A549-TUBA1B-RELA [5])
1 µM: lowest phenotypically active concentration (A549-ACTB-RAB5A [1])

Cc1cn(CCN2CCN(c3ccccc3-c3cc(C#N)cc(C(=O)NCCCN4CCCC4)c3)CC2)c2ccccc12
3 µM: lowest phenotypically active concentration (A549-CANX-COX4 [2]) | lowest phenotypically active concentration (A549-TP53BP1-CLTA [4])
1 µM: lowest phenotypically active concentration (A549-ACTB-RAB5A [1]) | lowest phenotypically active concentration (A549-GM130-SQSTM1 [3]) | lowest phenotypically active concentration (A549-TUBA1B-RELA [5])
active: phenotypically active (A549-ACTB-RAB5A [6]) 1 | phenotypically active (A549-CANX-COX4 [7]) 1 | phenotypically active (A549-GM130-SQSTM1 [8]) 1 | phenotypically active (A549-TP53BP1-CLTA [9]) 1 | phenotypically active (A549-TUBA1B-RELA [10]) 1 | phenotypically active (HepG2-ACTB-RAB5A) 1 | phenotypically active (HepG2-CANX-COX4) 1 | phenotypically active (HepG2-GM130-SQSTM1) 1 | phenotypically active (HepG2-TP53BP1-CLTA) 1 | phenotypically active (HepG2-TUBA1B-RELA) 1 | phenotypically active (WPMY1-ACTB-RAB5A) 1 | phenotypically active (WPMY1-CANX-COX4) 1 | phenotypically active (WPMY1-GM130-SQSTM1) 1 | phenotypically active (WPMY1-TP53BP1-CLTA) 1 | phenotypically active (WPMY1-TUBA1B-RELA) 1

O=C1NCCN1CCN1CCC(c2cn(-c3ccc(F)cc3)c3ccc(Cl)cc23)CC1 [sertindole]
active: phenotypically active (A549-ACTB-RAB5A [6]) 1 | phenotypically active (A549-CANX-COX4 [7]) 1 | phenotypically active (A549-GM130-SQSTM1 [8]) 1 | phenotypically active (A549-TP53BP1-CLTA [9]) 1 | phenotypically active (A549-TUBA1B-RELA [10]) 1 | phenotypically active (HepG2-ACTB-RAB5A) 1 | phenotypically active (HepG2-CANX-COX4) 1 | phenotypically active (HepG2-GM130-SQSTM1) 1 | phenotypically active (HepG2-TP53BP1-CLTA) 1 | phenotypically active (HepG2-TUBA1B-RELA) 1 | phenotypically active (WPMY1-ACTB-RAB5A) 1 | phenotypically active (WPMY1-CANX-COX4) 1 | phenotypically active (WPMY1-GM130-SQSTM1) 1 | phenotypically active (WPMY1-TP53BP1-CLTA) 1 | phenotypically active (WPMY1-TUBA1B-RELA) 1
9 µM: lowest phenotypically active concentration (A549-TP53BP1-CLTA [4])
3 µM: lowest phenotypically active concentration (A549-ACTB-RAB5A [1]) | lowest phenotypically active concentration (A549-CANX-COX4 [2]) | lowest phenotypically active concentration (A549-GM130-SQSTM1 [3]) | lowest phenotypically active concentration (A549-TUBA1B-RELA [5])

O=C(Cc1ccc(-c2ccc(OCCN3CCOCC3)cc2)cn1)NCc1ccccc1
≤ 0.3 µM: lowest phenotypically active concentration (A549-ACTB-RAB5A [1]) | lowest phenotypically active concentration (A549-CANX-COX4 [2]) | lowest phenotypically active concentration (A549-GM130-SQSTM1 [3]) | lowest phenotypically active concentration (A549-TP53BP1-CLTA [4]) | lowest phenotypically active concentration (A549-TUBA1B-RELA [5])
active: phenotypically active (A549-ACTB-RAB5A [6]) 1 | phenotypically active (A549-CANX-COX4 [7]) 1 | phenotypically active (A549-GM130-SQSTM1 [8]) 1 | phenotypically active (A549-TP53BP1-CLTA [9]) 1 | phenotypically active (A549-TUBA1B-RELA [10]) 1 | phenotypically active (HepG2-ACTB-RAB5A) 1 | phenotypically active (HepG2-CANX-COX4) 1 | phenotypically active (HepG2-GM130-SQSTM1) 1 | phenotypically active (HepG2-TP53BP1-CLTA) 1 | phenotypically active (HepG2-TUBA1B-RELA) 1 | phenotypically active (WPMY1-ACTB-RAB5A) 1 | phenotypically active (WPMY1-CANX-COX4) 1 | phenotypically active (WPMY1-GM130-SQSTM1) 1 | phenotypically active (WPMY1-TP53BP1-CLTA) 1 | phenotypically active (WPMY1-TUBA1B-RELA) 1

CC[C@H](CO)Nc1nc(NCc2ccc(-c3ccccn3)cc2)c2ncn(C(C)C)c2n1
≤ 0.3 µM: lowest phenotypically active concentration (A549-ACTB-RAB5A [1]) | lowest phenotypically active concentration (A549-CANX-COX4 [2]) | lowest phenotypically active concentration (A549-GM130-SQSTM1 [3]) | lowest phenotypically active concentration (A549-TP53BP1-CLTA [4]) | lowest phenotypically active concentration (A549-TUBA1B-RELA [5])
active: phenotypically active (A549-ACTB-RAB5A [6]) 1 | phenotypically active (A549-CANX-COX4 [7]) 1 | phenotypically active (A549-GM130-SQSTM1 [8]) 1 | phenotypically active (A549-TP53BP1-CLTA [9]) 1 | phenotypically active (A549-TUBA1B-RELA [10]) 1 | phenotypically active (HepG2-ACTB-RAB5A) 1 | phenotypically active (HepG2-CANX-COX4) 1 | phenotypically active (HepG2-GM130-SQSTM1) 1 | phenotypically active (HepG2-TP53BP1-CLTA) 1 | phenotypically active (HepG2-TUBA1B-RELA) 1 | phenotypically active (WPMY1-ACTB-RAB5A) 1 | phenotypically active (WPMY1-CANX-COX4) 1 | phenotypically active (WPMY1-GM130-SQSTM1) 1 | phenotypically active (WPMY1-TP53BP1-CLTA) 1 | phenotypically active (WPMY1-TUBA1B-RELA) 1
